{
  "source": "PubChem BioAssay AID1259399",
  "about": "(Fisher Drug Discovery Resource Center, 2018)",
  "note": "The campaign covered roughly 160,000 compounds. About 240 (0.15%) were called active. The entries come from a sample that favours actives as a whole. Values without a mark were called inactive. Rule as the data show it: active = inhibition above about 40%; inactive = the rest.",
  "data": [
    {"target": "Cyclic GMP-AMP synthase (Mus musculus) (UniProt Q8C6L5)", "sequence (Q8C6L5 whole entry, looked up)": "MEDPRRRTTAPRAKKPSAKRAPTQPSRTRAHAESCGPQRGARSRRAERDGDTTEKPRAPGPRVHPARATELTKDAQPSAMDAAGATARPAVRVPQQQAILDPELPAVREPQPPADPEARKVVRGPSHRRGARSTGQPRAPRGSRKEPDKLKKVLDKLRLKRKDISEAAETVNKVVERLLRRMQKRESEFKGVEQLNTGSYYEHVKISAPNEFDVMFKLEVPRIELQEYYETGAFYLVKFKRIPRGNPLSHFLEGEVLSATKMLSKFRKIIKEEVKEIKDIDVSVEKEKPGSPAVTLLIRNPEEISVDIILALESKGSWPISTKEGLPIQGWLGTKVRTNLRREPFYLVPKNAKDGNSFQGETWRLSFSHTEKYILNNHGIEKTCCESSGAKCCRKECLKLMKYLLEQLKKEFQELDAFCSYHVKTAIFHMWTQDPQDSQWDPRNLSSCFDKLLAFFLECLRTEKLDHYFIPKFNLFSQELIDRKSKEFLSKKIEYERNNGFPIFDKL", "assay": "cyclic GMP-AMP synthase inhibitors, mouse, primary biochemical chemiluminescence (AID 1259399);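 also: 0% = negative control wells and 100% = reference inhibitor with no enzyme activity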", "conditions": "recombinant cGAS, Kinase-Glo ATP depletion luminescence; at 12.5 µM; hits give high values", "values": [
      {"smiles": "CC(Nc1ccc([N+](=O)[O-])cc1S(=O)(=O)N1CCOCC1)c1ccc(F)cc1F", "note": "(stereo not given)", "inhibition": "-8.24%"},
      {"smiles": "CCn1nc(C(=O)N2CCN(c3ccccc3)CC2)c2c1CCN(C(=O)c1csc(SC)n1)C2", "inhibition": "-7.21%"},
      {"smiles": "Cc1ccccc1N(CCCN1C(=O)c2cccc3cccc(c23)C1=O)C(=O)c1ccc([N+](=O)[O-])cc1", "inhibition": "2.98%"},
      {"smiles": "Cc1c[nH]c(=O)n1-c1ccc(C(=O)Nc2cc(Cl)c(N)c(Cl)c2)cc1", "inhibition": "-14.6%"},
      {"smiles": "CCOc1ccc(C2c3[nH]c4ccccc4c3CCN2C(=O)CSC)cc1", "note": "(stereo not given)", "inhibition": "-3.44%"},
      {"smiles": "CC(C)(C)S(=O)(=O)c1ccc(N2CCN(c3ccc(Cl)cc3)CC2)nn1", "inhibition": "-8.96%"},
      {"smiles": "COc1ccc(-n2c(SCC(=O)N3CCN(C(=O)C(c4ccccc4)c4ccccc4)C(C)C3)nnc2-c2cccc(OC)c2)cc1", "note": "(stereo not given)", "inhibition": "-6.69%"},
      {"smiles": "O=C(Cc1ccc2c(c1)CCC2)Nc1nn2cnnc2s1", "inhibition": "-17.7%"},
      {"smiles": "O=C(COc1ccc(Cl)cc1)Nc1c(-c2cccc(F)c2)nc2ccccn12", "inhibition": "-8.5%"},
      {"smiles": "CCCCc1nc(N2CCN(C(=O)Cc3cccs3)CC2)c2c(C)nn(-c3ccc(F)cc3)c2n1", "inhibition": "-4.18%"},
      {"smiles": "Cc1ccccc1-n1cc(CN(C)C(=O)c2cn(Cc3cccc4ccccc34)nn2)cn1", "inhibition": "-7.32%"},
      {"smiles": "COc1ccc(C=C2SC(=S)NC2=O)cc1OC", "inhibition": "28%"},
      {"smiles": "COc1ccc(C(NC(=O)C2CCN(CCCc3ccccc3)CC2)c2cccs2)cc1", "note": "(stereo not given)", "inhibition": "-2.89%"},
      {"smiles": "Cc1[nH]c2c(c1C(=O)NCCOc1ccccc1F)C(=O)CCC2", "inhibition": "-9.39%"},
      {"smiles": "N#Cc1ccc(-c2ccccc2)nc1SC(C(=O)O)c1ccccc1", "note": "(stereo not given)", "inhibition": "-4.77%"},
      {"smiles": "CCc1nc2c(OCCOc3ccccc3)cccn2c1N(C)C(=O)c1ccccc1F", "inhibition": "-3.16%"},
      {"smiles": "Cc1csc2nc(CSc3ncn[nH]3)cc(=O)n12", "inhibition": "-4.64%"},
      {"smiles": "COCCCN(CC(=O)N1CCc2sccc2C1COc1ccc(Cl)c(C)c1)C(=O)c1cccc(OC)c1", "note": "(stereo not given)", "inhibition": "-4.66%"},
      {"smiles": "COc1ccc(-c2nnc3ccc(OCCNS(=O)(=O)c4cccs4)nn23)cc1", "inhibition": "-9.21%"},
      {"smiles": "Cc1nc(C2(NCc3csc(-c4ccoc4)n3)CCCC2)no1", "inhibition": "-13.3%"},
      {"smiles": "COc1ccc(C(C)=O)cc1COc1ccc(C#N)cc1", "inhibition": "-12.7%"},
      {"smiles": "CSc1cccc(NC(=O)NCCNc2cc(-n3ccnc3C)nc(C)n2)c1", "inhibition": "-12.2%"},
      {"smiles": "Cc1ccc2nc(-c3ccc([N+](=O)[O-])cc3)nc(-c3ccccc3)c2c1", "inhibition": "-7.39%"},
      {"smiles": "COc1ccc(C23CC4CC(CC(C(=O)NC5CC5)(C4)C2)C3)cc1", "inhibition": "-7.85%"},
      {"smiles": "CC(C)OCCNC(=O)c1ccc(-c2cc(-c3ccccc3)n[nH]2)cc1", "inhibition": "-2.09%"},
      {"smiles": "Cc1ccccc1-n1c(SCCCC(=O)N2CCN(C(=O)COCc3ccccc3)C(C)C2)nnc1-c1ccco1", "note": "(stereo not given)", "inhibition": "-5.31%"},
      {"smiles": "C/C(=N/OC(=O)C1CC1(c1ccccc1)c1ccccc1)c1ccccc1", "note": "(stereo not given)", "inhibition": "-5.77%"},
      {"smiles": "O=C(c1ccccc1)N1CCN2C[C@@H](c3ccccc3)[C@H](CO)[C@H]2C1", "inhibition": "-4.18%"},
      {"smiles": "Cn1c(=O)[nH]c(=O)c2c1nc(N1CCN(Cc3ccccc3F)CC1)n2Cc1ccccc1", "inhibition": "-1.19%"},
      {"smiles": "CC(C)(C)c1cc(=O)n2[nH]cc(-c3ccc(Cl)cc3)c2n1", "inhibition": "40% (active)"},
      {"smiles": "C=CCN(C(=O)CCl)c1nc(-c2ccc(Cl)c(Cl)c2)cs1", "inhibition": "72.2% (active)"},
      {"smiles": "Cc1ccc(NC(=O)c2ccc(CSc3nc(Cl)cc(N4CCN(C/C=C/c5ccccc5)CC4)n3)cc2)cc1C", "inhibition": "-2.86%"},
      {"smiles": "CN(C)c1ccc(/C=C/C=C2/SC(N)=NC2=O)cc1", "inhibition": "-4.74%"},
      {"smiles": "COc1ccc(C(=O)N2CCCC3(CC2)CNC(=O)O3)cc1N1CCOCC1", "note": "(stereo not given)", "inhibition": "-11.6%"},
      {"smiles": "O=C(NC1CCN(c2ccccc2C(=O)NCc2ccc3c(c2)OCO3)CC1)c1ccccc1Cl", "inhibition": "-4.1%"},
      {"smiles": "COc1ccc(-n2ccnc(SCc3ccc(C)cc3)c2=O)cc1Cl", "inhibition": "-6.1%"},
      {"smiles": "COc1cc2c(cc1OC)C(CNC(=O)NC(C)(C)C)N(Cc1ccc(F)cc1)CC2", "note": "(stereo not given)", "inhibition": "-7.88%"},
      {"smiles": "COc1ccc(CCNC(=O)CCc2cc3c(n2-c2ccc(OC)cc2)-c2ccccc2CC3)cc1", "inhibition": "-9.29%"},
      {"smiles": "Oc1c(Cl)cc(Cl)c2ccc(N/N=C\\c3cccc(Oc4ccccc4)c3)nc12", "inhibition": "-3.37%"},
      {"smiles": "CC1C(=O)N(c2ccc3c(c2)OCO3)CCN1C(=O)c1ccccc1Cl", "note": "(stereo not given)", "inhibition": "0.748%"},
      {"smiles": "c1cc(C2CCN(C3CCC4(CCNCC4)CC3)CC2)ccn1", "inhibition": "-9.51%"},
      {"smiles": "CCCc1nnc2sc(CCc3c(C)n[nH]c3C)nn12", "inhibition": "-9.34%"},
      {"smiles": "CCn1c(SCc2ccccc2OC(F)F)nnc1-c1c2c(nc3ccccc13)CCC2", "inhibition": "-4.53%"},
      {"smiles": "CCc1nc2c(OCCOc3ccc(F)cc3)cccn2c1N(C)C(=O)c1ccncc1", "inhibition": "-2.55%"},
      {"smiles": "CCOc1ccc(S(=O)(=O)Nc2ccc3oc(-c4ccccc4)cc3c2)cc1", "inhibition": "-4.93%"},
      {"smiles": "Cc1ccc(OC2(C(=O)N(C)Cc3cc(C4CC4)n[nH]3)CCNCC2)cc1", "inhibition": "-3.33%"},
      {"smiles": "CCn1nccc1NC(=O)C1(C)CCN1C(=O)c1sccc1C", "note": "(stereo not given)", "inhibition": "-3.99%"},
      {"smiles": "CNC(=O)CN(Cc1cccc(Br)c1)C1CC1", "inhibition": "-8.9%"},
      {"smiles": "CC(C)(C)n1nc2c(c1NC(=O)c1ccc3c(c1)OCO3)CSC2", "inhibition": "-7.2%"},
      {"smiles": "Cc1nc(N2CCOCC2)ncc1-c1cc(=O)[nH]c(N2CCc3ccccc3C2)n1", "inhibition": "-6.34%"},
      {"smiles": "COc1cc([N+](=O)[O-])cc2sc(NC(=O)C(C)C)nc12", "inhibition": "-2.21%"},
      {"smiles": "COCc1nnc2sc(Cc3ccc4c(c3)CCCC4)nn12", "inhibition": "79.1% (active)"},
      {"smiles": "CC[N+](C)(CC)CCC[n+]1c(-c2ccccc2)c2cc(N)ccc2c2ccc(N)cc21", "inhibition": "78.9% (active)"},
      {"smiles": "COc1cc([N+](=O)[O-])ccc1NC(=O)C(C)Nc1ccc2nc(C)sc2c1", "note": "(stereo not given)", "inhibition": "-7.43%"},
      {"smiles": "Brc1ccc(N=c2oc3ccccc3cc2-c2nc3ccccc3[nH]2)cc1", "inhibition": "-0.816%"},
      {"smiles": "CCN1CCN(C(=O)c2ccc(CSc3nnc(-c4cccs4)n3CC)cc2)CC1", "inhibition": "-5.22%"},
      {"smiles": "C=C(C)CN(CC)C(=O)c1ccc(-c2ccc(OC)c(OC)c2OC)s1", "inhibition": "-8.29%"},
      {"smiles": "Cc1nc2n(n1)C(=O)C(C(c1cccs1)N1CCN(CCO)CC1)S2", "note": "(stereo not given)", "inhibition": "-7.74%"},
      {"smiles": "COc1ccc(CCN(Cc2ccc(C)o2)C(=O)CN(CCN2CCCC2)C(=O)c2ccccc2C)cc1OC", "inhibition": "-4.1%"},
      {"smiles": "Cc1ccccc1N1CCn2c1nc1c2c(=O)n(CCN2CCOCC2)c(=O)n1C", "inhibition": "-8.88%"},
      {"smiles": "COc1cccc(C(=O)N(Cc2cccc(OS(=O)(=O)c3ccc(F)cc3)c2)Cc2ccco2)c1", "inhibition": "-0.277%"},
      {"smiles": "O=C(CCC1CCN(C23CC4CC(CC(C4)C2)C3)CC1)Nc1ccccc1Cl", "inhibition": "-11%"},
      {"smiles": "CCCc1cc(C(=O)NC(CC)C2CCCO2)sc1C", "note": "(stereo not given)", "inhibition": "3.24%"},
      {"smiles": "C=CC[C@@H]1CC=C[C@@H](C)N1Cc1nc(-c2ccc(C)o2)oc1C", "inhibition": "0.508%"},
      {"smiles": "COc1cccc(CNC(=O)Cn2c3ccc(F)cc3c3ncn(Cc4ccccc4)c(=O)c32)c1", "inhibition": "-6.62%"},
      {"smiles": "COc1ccc(C2NC(=O)N(C)C3=C2C(=O)N(Cc2ccc(F)cc2)C3)cc1", "note": "(stereo not given)", "inhibition": "-4.51%"},
      {"smiles": "Cn1c(=O)n(Cc2ccc(Cl)cc2)c(=O)c2c1nc1oc(C(C)(C)C)cn12", "inhibition": "-8.53%"},
      {"smiles": "Cc1ccc2nc(-c3ccccc3F)c(NC(C)(C)CC(C)(C)C)n2c1", "inhibition": "-1.73%"},
      {"smiles": "COc1ccccc1C(=O)N1CCN(c2ccc(F)cc2)C(=O)C1C", "note": "(stereo not given)", "inhibition": "-4.08%"},
      {"smiles": "COc1cccc(-c2cc(-c3ccc(C(=O)NCCc4ccc(OC)c(OC)c4)cc3)[nH]n2)c1", "inhibition": "-4.79%"},
      {"smiles": "COc1ccc(CCOc2nc(-c3ccc(OC)cc3)n(-c3ccc(NC(=O)Nc4ccccc4C)cc3)n2)cc1", "inhibition": "-6.37%"},
      {"smiles": "CCOC(=O)c1c(NC(=O)c2cccc3c2-c2ccccc2C3=O)c(-c2ccc(OC)c(OC)c2)cn1Cc1ccccc1", "inhibition": "-5.46%"},
      {"smiles": "C=CCN(Cc1cccnc1)C(=O)C1CCCN1C(=O)C1CCCCC1", "note": "(stereo not given)", "inhibition": "-14.1%"},
      {"smiles": "COc1ccc(S(=O)(=O)N(CC(=O)N2CCc3sccc3C2c2ccccc2C)C(C)C)cc1", "note": "(stereo not given)", "inhibition": "-2.82%"},
      {"smiles": "CSc1ccc(C(=O)N2CCCC(CO)(CCCc3ccccc3)C2)cc1", "note": "(stereo not given)", "inhibition": "-6.85%"},
      {"smiles": "Cc1nc(SCC(=O)c2ccc(Cl)cc2)c(C#N)c(C)c1C", "inhibition": "-5.06%"},
      {"smiles": "N#CC1C(=N)SC(=N)C(C#N)C1c1cccc(O)c1", "note": "(stereo not given)", "inhibition": "57.5% (active)"},
      {"smiles": "CCn1cc(-c2cc(NCc3ccccn3)nc3[nH]ccc23)c(C)n1", "inhibition": "-9.58%"},
      {"smiles": "COc1cc(CN(C)C(=O)c2c(C)noc2-c2ccccc2Cl)cc(OC)c1OC", "inhibition": "2.4%"},
      {"smiles": "COC(=O)c1ccccc1NC(=O)N1CCc2ccccc2C1c1ccc(F)cc1", "note": "(stereo not given)", "inhibition": "-8.08%"},
      {"smiles": "CC(C)(C)c1ccc(C2SCC(=O)N2CCC(=O)O)cc1", "note": "(stereo not given)", "inhibition": "-3.76%"},
      {"smiles": "CCOC(=O)C1=C(O)/C(=C\\c2cc(O)cc(O)c2)SC1=Nc1cccc(C(F)(F)F)c1", "inhibition": "-2.35%"},
      {"smiles": "CCOc1ccc(/C=C2/SC(=S)N(CC(=O)O)C2=O)cc1", "inhibition": "-7.17%"},
      {"smiles": "N#Cc1ccc(-c2csc(NC(=O)c3cc([N+](=O)[O-])ccc3Cl)n2)cc1", "inhibition": "-5.77%"},
      {"smiles": "COCC(=O)Nc1cccc(-n2nc(OCCc3ccc(OC)cc3)nc2-c2ccc(C(F)(F)F)cc2)c1", "inhibition": "-3.56%"}
    ]}
  ]
}
